# Results from PubChem BioAssay AID743468 (Broad Institute, 2014).
# Some of the results follow. Activity calls are given as the source filed them.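 How the source made its calls: active means fitted curve reaching a 40% PDK4 expression rise at or below the top valid tested dose; inconclusive means no clear call, values can overlap the other calls; inactive means the rest, including shifts the wrong way.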
# Test: change in PGC-1a target gene PDK4 expression, dose response, C2C12 myotubes, RT-qPCR, cherry-pick (AID 743468)
compound,measurement,value
N#Cc1ccc(-c2ccc(C3[C@@H]4CN(S(=O)(=O)c5ccc(F)cc5)C[C@H]3N4)cc2)cc1 (stereo partly specified),outcome,inactive
